# KCNH2 WT inh = blocks the wildtype human KCNH2 potassium channel | Q12809 | actives 0.37% (n = 340,000) | activity change, % at 1.84 µM | U2OS, BacMam KCNH2, thallium flux FluxOr; active compounds read low;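 active = maximum activity change below -70%; inconclusive = maximum activity change between -70% and -50%; inactive = maximum activity change above -50%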; also: % is scaled to controls: 0 for no effect and ±100 for the full control effect
#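 U2OS cells transduced with wild-type KCNH2 virus are loaded with FluxOr dye for 45 min, and thallium flux is measured in kinetic reads before and after stimulation buffer. Rate constants are normalized to DMSO controls.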
# TRPV1 ag = agonists of human vanilloid receptor 1 (TRPV1); actives 0.19% (n = 320,000); activation, % at 8.33 µM; TRPV1-expressing cells, Fluo-8 calcium influx, agonist mode; AID 540275; in the data active = activation above about 80%; inconclusive = between about 30% and that limit; also: 0% is about no effect
# Target sequence (Q8NER1 whole entry, looked up): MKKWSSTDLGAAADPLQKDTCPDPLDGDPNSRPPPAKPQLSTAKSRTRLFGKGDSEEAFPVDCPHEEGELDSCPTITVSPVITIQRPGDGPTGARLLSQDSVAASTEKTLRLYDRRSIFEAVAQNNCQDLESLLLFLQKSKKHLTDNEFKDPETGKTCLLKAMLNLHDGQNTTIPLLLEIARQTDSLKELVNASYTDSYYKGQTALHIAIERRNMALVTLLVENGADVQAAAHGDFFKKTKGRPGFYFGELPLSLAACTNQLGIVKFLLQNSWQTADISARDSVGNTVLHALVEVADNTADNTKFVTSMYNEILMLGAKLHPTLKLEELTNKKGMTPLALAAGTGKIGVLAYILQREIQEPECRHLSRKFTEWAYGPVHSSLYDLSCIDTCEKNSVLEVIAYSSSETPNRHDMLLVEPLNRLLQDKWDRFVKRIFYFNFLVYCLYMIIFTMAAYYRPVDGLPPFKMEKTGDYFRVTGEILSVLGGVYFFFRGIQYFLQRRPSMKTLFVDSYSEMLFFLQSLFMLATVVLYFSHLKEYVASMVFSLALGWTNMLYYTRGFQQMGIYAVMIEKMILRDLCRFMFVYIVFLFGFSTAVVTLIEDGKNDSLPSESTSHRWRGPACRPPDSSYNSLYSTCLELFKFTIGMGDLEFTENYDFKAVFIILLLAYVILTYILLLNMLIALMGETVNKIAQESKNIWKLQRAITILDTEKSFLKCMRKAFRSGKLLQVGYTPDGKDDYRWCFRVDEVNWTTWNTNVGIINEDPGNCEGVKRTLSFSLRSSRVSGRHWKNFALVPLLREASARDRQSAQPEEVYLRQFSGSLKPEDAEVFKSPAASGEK
#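 Cells expressing TRPV1 were dye-loaded with Fluo-8 and read kinetically: 10 s baseline, 3 min after compound (agonist portion), then 2 min after EC20 capsaicin (allosteric enhancer portion). Calcium-bound dye fluorescence at 480/520 nm.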
# KCNH2 3.1 block = inhibitors of human KCNH2 3.1 potassium channel isoform; U2OS KCNH2 3.1, thallium flux FluxOr; active compounds read low; activity change, % (tested at about 1.8 µM); actives 0.95% (n = 340,000); AID 720553;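 active = maximum activity change below -70%; inconclusive = maximum activity change from -70% to -50%; inactive = maximum activity change above -50%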;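 also: thallium influx rate constant from kinetic fluorescence after stimulation buffer; % is scaled to controls: 0 for no effect and ±100 for the full control effect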
#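 We transduce U2OS cells with the mutant 3.1 virus, culture them overnight, load FluxOr with Red40 quencher for 45 min, then add stimulation buffer and read kinetically for 2 min to derive a normalized rate constant.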
# TRPV1 PAM = human TRPV1 potentiation; actives 0.02% (n = 320,000); TRPV1-expressing cells, Fluo-8 calcium influx, capsaicin EC20 potentiation; potentiation, % at 8.33 µM; AID 540277; in the data active = potentiation above about 80%; inconclusive = between about 30% and that limit; also: 0% is about no effect
#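 TRPV1-expressing cells were cultured overnight at 35.5C and loaded with Fluo-8 calcium dye for 40 to 90 min at room temperature. After a 10 s baseline, compound was added and calcium influx was read kinetically for 3 min (ex 480/em 520 nm).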
# Active calls of the source: *; i = inactive; ? = inconclusive; / = no result given. A selection: hits, their analogues and other compounds. The true share with any hit is near 1.2%.
SMILES,KCNH2 WT inh,TRPV1 ag,KCNH2 3.1 block,TRPV1 PAM
OCCCCNCc1ccc(OCc2ccc(Cl)cc2Cl)cc1,-17,3,-44,6
S=c1[nH]cnc2scc(-c3ccc(Br)cc3)c12,-84*,-4,0,-12
O=C(CN1CCN(S(=O)(=O)c2ccc(Cl)cc2)CC1)Nc1ccc(F)cc1F,-6,8,?,-16
O=c1c2cc(NC(=S)NCCCN3CCC(Cc4ccccc4)CC3)ccc2nc2n1CCCCC2,-29,1,-72*,-3
CCSC1=NCCN1C(=O)c1ccc(S(=O)(=O)N(C)C)cc1,4,1,9,6
CCOC(=O)C1(CCc2ccccc2)CCN(Cc2cnc(N(C)C)s2)CC1,-86*,4,-112*,-13
CCOC(=O)NC(=O)CSc1nc2ccc(C)cc2[nH]1,2,-1,-116*,-9
CN(/N=C/c1cc([N+](=O)[O-])ccc1O)c1ccccc1,3,-1,0,10
Cc1cccc2c1-c1sc(C(=O)N3CCCCC3)cc1CO2,-6,88*,-1,2
O=C(Nc1ccc(F)c(F)c1)c1cc(S(=O)(=O)N2CCN(c3ccccn3)CC2)ccc1F,-30,2,-78*,0
Cc1ccc(-c2csc(=S)[nH]2)cc1,-5,1,-78*,-4
Fc1ccc(N2CCN(Cc3cn[nH]c3-c3ccccc3)CC2)cc1,3,/,?,/
COc1ccc(-c2cc(C(=O)Nc3ccc(OC)cc3OC)no2)cc1,2,-5,-108*,27
CC1CCCC(C)N1CCCNC(=O)c1ccc2nc(N3CCCCC3)sc2c1 (stereo unspecified),-158*,-5,-13,-12
CCN(CC)c1ccc(S(=O)(=O)N2CCOCC2)cc1NC(=O)c1cc(=O)c2ccccc2o1,0,1,-74*,1
CCOC(=O)c1ccc(NC(=O)/C=C/c2cccs2)cc1,-11,84*,-14,2
Cc1cc(C)c2c(n1)SCC(=O)N2CC(=O)Nc1ccc(C)c(C)c1,2,2,-130*,5
COc1ccc(-c2nc(CS(=O)(=O)CC(=O)NC3CCCCCC3)c(C)o2)cc1,-102*,12,-4,-16
COc1ccc([C@]23Cc4ccccc4C(O2)c2c(cc(-c4ccccc4)oc2=O)O3)cc1,/,i,/,i
CCOC(=O)[C@H]1[C@H]2COc3ccc(C)cc3[C@@H]2N2C(=O)c3ccc(F)cc3NC(=O)[C@@]12C,2,85*,3,20
COc1cc(CNC(=O)CCCC/C=C\C(C)C)ccc1O,/,80*,/,-2
CCOc1ccccc1CN1CCC(CO)(CCOc2ccccc2)CC1,41,1,-50,9
CCOc1ccc(NS(=O)(=O)c2ccc(C(=O)N(C)CC(=O)Nc3cccc(OC)c3)cc2)cc1,-16,/,-2,/
Cc1ccc(S(=O)(=O)N2CC3(O)CN(C(=O)OC(C)C)N(C(=O)OC(C)C)CC3(OC(=O)NCc3ccco3)C2)cc1 (stereo unspecified),-3,/,-1,/
CC1=CC(C)(C)C(C(=O)O)C(C(=O)O)C1 (stereo unspecified),-109*,0,3,22
SMILES,KCNH2 WT inh,TRPV1 ag,KCNH2 3.1 block,TRPV1 PAM
O=C(Nc1ccnn1C1CCN(Cc2cccc(OCCO)c2)CC1)c1cccc(F)c1,13,0,-7,-2
CCCOc1ccc(C(=O)Nc2cccnc2)cc1,-3,?,-7,0
CCc1nc(Nc2cccc(F)c2)c2oc3ccccc3c2n1,-5,?,-9,12
NS(=O)(=O)c1cccc(NC(=O)/C=C/c2cccs2)c1,-6,94*,0,-7
COc1ccc(-c2nc3cc(C)ccn3c2NCc2ccc3c(c2)OCO3)cc1,-83*,?,-81*,-16
Cc1ccc(C(=O)OCC(=O)NCC2COc3ccccc3O2)cc1 (stereo unspecified),0,6,0,-17
CCC(C)c1ccccc1NC(=O)C(C)NCCN(C)C (stereo unspecified),10,-2,6,-11
O=C(CSc1nnc2n1CCCCC2)Nc1ccc(N2CCOCC2)cc1,-7,1,-15,1
O=C(O)CCCN1C(=O)c2ccc(Oc3cccc([N+](=O)[O-])c3)cc2C1=O,i,6,7,19
O=C1c2cccc3cccc(c23)C(=O)N1Cc1ccccn1,-3,/,12,/
Cc1ccc(C(=O)N/C(=C/c2ccc(F)cc2)C(=O)NCc2ccncc2)cc1,?,29,-90*,3
CC(C)OC(=O)N(C)C[C@@H]1OCc2cn(nn2)CCCC(=O)N([C@H](C)CO)C[C@H]1C,-18,/,26,/
NS(=O)(=O)c1ccc(NC(=O)c2ccc3c(c2)CCCC3)cc1,14,92*,8,-5
CC(C)(CN=C1NS(=O)(=O)c2ccccc21)CNC(=O)c1ccccc1,-94*,3,-3,3
O=C(Nc1ccc(N2CCN(C(=O)c3ccccc3)CC2)cc1)c1ccc(Br)o1,1,16,-11,-13
CC(C)(C)NC(=O)N1CCN(c2nc3ccc(Cl)cc3s2)CC1,10,?,1,-1
Cc1nc2c(S(=O)(=O)c3ccccc3)cnn2c(C)c1C,19,2,11,82*
COc1ccc(S(=O)(=O)N2CCC(C(=O)NCCC(=O)NCc3cccnc3)CC2)cc1,-74*,/,-9,/
COc1ccc(CNC(=O)CCSc2ccc(F)cc2)cc1OC,/,84*,25,-12
CCN(C(=O)COC(=O)/C=C/c1nc2ccccc2s1)c1c(N)n(Cc2ccccc2)c(=O)[nH]c1=O,-2,/,6,/
Cc1nc(NC(=S)NC(=O)c2ccco2)sc1C(=O)N(C)C,-123*,-1,3,2
COc1ccc(CCn2c(=N)c(C(=O)NCC3CCCO3)cc3c(=O)n4ccccc4nc32)cc1 (stereo unspecified),?,?,-86*,-31
O=C(NC(=S)Nc1ccc(CN2CCOCC2)cc1)c1ccco1,-3,1,-9,-4
Cc1ccc(C2=N/C(=C\N3CCCCC3)C(=O)O2)cc1,-17,2,1,-1
O=C(c1cccc([N+](=O)[O-])c1)N1CCc2ccccc21,8,-5,-3,3
CN(C[C@H](Cc1ccccc1)N(CCN(CCc1ccccc1)N=O)N=O)N=O,19,3,-200*,14
COc1cccc(-c2c(C(=O)N/N=C(\C)c3cccnc3)nnn2-c2nonc2N)c1,-2,2,-3,-5

# High-throughput results (PubChem BioAssay)
